Screening data as filed in PubChem.
This is one part of a sample in which hits are shown more often than they occur.
DT40 TDP1 CPT – qHTS for Inhibitors of human tyrosyl-DNA phosphodiesterase 1 (TDP1): qHTS in cells in presence of CPT; Potency, µM (doses to about 46.2 µM), actives largely listed as inhibitors; chicken DT40 Tdp1-/-;hTDP1 cells + 20 nM CPT, ATP luminescence, 48 h; 420,000 compounds, 12% hits; AID 686979, 2013; further: nearly all actives have a fitted effect of over 55% in size
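Chicken DT40 Tdp1-/- cells stably complemented with human TDP1 were seeded at 400 cells/well in medium containing 20 nM camptothecin, exposed to pin-transferred compounds, and grown at 37 °C for at least 48 hr. Viability was read as ATP luminescence.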
IL-1B inflam inh – qHTS for Inhibitors of Inflammasome Signaling: IL-1-beta AlphaLISA Primary Screen; 360,000 compounds, 4.7% hits; activity change, % at 57.5 µM; THP-1 LPS/ATP IL-1B secretion, AlphaLISA, 16 h; hits give low values; in the data active means activity change below about -50%; inconclusive means mostly about -30% to -49%
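THP-1 cells pretreated 1 hr with compounds (up to 57.5 uM final), then stimulated with LPS (250 ng/mL final) plus ATP (1.25 mM final); secreted IL-1B measured by AlphaLISA after 16 hr, decreased signal indicating inhibition.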
TDP1 cell noCPT – qHTS for Inhibitors of human tyrosyl-DNA phosphodiesterase 1 (TDP1): qHTS in cells in absence of CPT; DT40 Tdp1-/- hTDP1 cells, no CPT, ATP luminescence, 48 h; Potency, µM (doses to about 46.2 µM), most hits filed as inhibitors; 420,000 compounds, 15% hits; further: nearly all actives have a fitted effect of over 55% in size
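Stably hTDP1-transfected Tdp1-null chicken DT40 cells were treated with library compounds minus camptothecin and grown for at least 48 hr at 37 °C, after which cellular ATP was quantified by luminescence.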
HT1080-NT tox – qHTS for induction of synthetic lethality in tumor cells producing 2HG: qHTS for the HT-1080-NT fibrosarcoma cell line. HT-1080-NT fibrosarcoma viability, CellTiter-Glo ATP luminescence, 48 h. Potency, µM (highest dose often 46.1 µM), most hits filed as cytotoxic. 360,000 compounds, 1.6% hits. AID 686970, 2013;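 further: NT is the 2HG producing partner of a matched IDH1 knockdown line; nearly all actives have a fitted effect of over 55% in size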
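Viability by CellTiter-Glo luminescence after 48 h compound exposure at 37C of HT-1080-NT cells (750/well, RPMI, 5% FBS). % activity scaled between DMSO wells and medium-only wells, then curve-fitted and categorized by curve class.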
ALOX12 inh – Primary qHTS assay for inhibitors of human arachidonate 12S-lipoxygenase (ALOX12): Round 2; Polyunsaturated fatty acid lipoxygenase ALOX12 (Homo sapiens), P18054; purified 12hLO, xylenol orange hydroperoxide absorbance; 580,000 compounds, 1.1% hits; Potency, µM (series often up to 108 µM), usual class: inhibitors; AID 1671190, 2021
Target sequence (P18054 whole entry, looked up): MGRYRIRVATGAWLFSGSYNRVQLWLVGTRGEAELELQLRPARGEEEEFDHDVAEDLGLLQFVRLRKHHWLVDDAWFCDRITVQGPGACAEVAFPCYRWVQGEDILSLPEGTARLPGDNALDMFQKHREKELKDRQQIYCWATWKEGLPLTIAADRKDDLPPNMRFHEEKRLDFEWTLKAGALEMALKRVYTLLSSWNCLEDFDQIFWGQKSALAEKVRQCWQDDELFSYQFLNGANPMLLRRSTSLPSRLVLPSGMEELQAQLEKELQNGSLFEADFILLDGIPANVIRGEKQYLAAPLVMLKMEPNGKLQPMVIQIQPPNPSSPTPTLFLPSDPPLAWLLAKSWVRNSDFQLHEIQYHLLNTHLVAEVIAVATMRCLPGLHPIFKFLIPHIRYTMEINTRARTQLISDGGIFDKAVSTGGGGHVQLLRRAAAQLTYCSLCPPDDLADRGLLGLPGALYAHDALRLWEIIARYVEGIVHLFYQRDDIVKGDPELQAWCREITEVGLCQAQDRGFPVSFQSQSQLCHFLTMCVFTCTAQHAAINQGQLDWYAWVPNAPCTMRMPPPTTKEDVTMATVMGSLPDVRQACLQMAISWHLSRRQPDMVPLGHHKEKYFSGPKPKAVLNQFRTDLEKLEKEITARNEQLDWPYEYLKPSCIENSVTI
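Hydroperoxide product was detected by ferrous iron/xylenol orange as the 573 to 405 nm absorbance ratio. Arachidonic acid at 40 uM (final) was turned over for 30 min at room temperature by 150 nM human 12hLO, pH 7.0 Hepes buffer, after 15 min compound preincubation.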
HT1080 IDH1KD tx – qHTS for induction of synthetic lethality in tumor cells producing 2HG: qHTS for the HT-1080-IDH1KD cell line | HT-1080 IDH1 knockdown viability, ATP luminescence, 48 h | Potency, µM (top dose mostly 46.1 µM), actives largely listed as cytotoxic | 360,000 compounds, 2% hits | AID 686971, 2013
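Assay cells: HT-1080 with IDH1 knockdown, 750 per well, RPMI/5% FBS. Exposure: 48 h at 37 °C following 2 h pre-incubation. Read: CellTiter-Glo luminescence; fitted concentration-response, curve class assigned.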
Hits are given with their value; n = inactive; u = inconclusive; x = no result shown; [ ] = remark or other dose. Unless noted, the call rests on the fitted dose curve; in most records, active means well fitted curve in the direction sought with a large enough effect; inconclusive means small, poorly fitted or top-dose-only effect, or another doubt; inactive means no such curve, though single readings can be large; an effect the other way counts as inactive or inconclusive.

SMILES | DT40 TDP1 CPT | IL-1B inflam inh | TDP1 cell noCPT | HT1080-NT tox | ALOX12 inh | HT1080 IDH1KD tx
Cc1ccc(N(CC(=O)NCc2ccc3c(c2)OCO3)S(=O)(=O)c2c(C)noc2C)cc1 | u | n | 23.1µM | n | n | n
COC(=O)[C@]12CCCCC=C1N(CCC1=CCCCC1)C(=O)[C@H](CC(=O)NCc1cccc(C(F)(F)F)c1)C2 | u | u | 23µM | u | n | u
O=S1(=O)NC2(CCCN(Cc3ccc(F)cc3)C2)COc2ccccc21 (stereo not drawn) | x | x | x | x | n[6.33 µM] | x
COC(=O)c1cc(S(=O)(=O)n2nc(C)c(Br)c2C)c(Cl)cc1Cl | 26µM | -85 | 15µM | u | n | u
Cc1cc(NC(=O)COc2ccc(F)cc2F)n(C)n1 | x | x | x | x | n | x
CCc1ccc(Cn2c(CNS(=O)(=O)c3ccc(C)c(C)c3)nc3cccnc32)cc1 | u | x | u | x | n | x
CCOc1ccc(NC(=O)Cn2nnc3sc4c(c3c2=O)CC(C)(CC)OC4)cc1 (stereo not drawn) | x | x | x | x | n | x
O=C1c2ccccc2[C@@H]2C[C@@H](O)[C@H](Nc3ccccc3-c3ccccc3)CCN12 | u | n | 18µM | n | n | n
CC(C)NC(=S)NNC(=O)C(C)C | x | x | x | x | n | x
COc1ccc(Nc2ncc(C(=O)Nc3ccc(F)cc3F)c3ccccc23)cc1 | 13µM | x | 18µM | x | u | x
O=C(NC(=S)Nc1ccc2c(c1)OCCO2)c1ccccc1 | u | n | 14.1µM | u | u | u
CCn1nc(C(=O)Nc2ccc(OCC(N)=O)cc2)c2ccccc2c1=O | x | x | x | x | n | x
C/C(=N\NC(=O)c1ccccc1O)c1ccc(Br)s1 | 15µM | n | u | u | n | 15µM
C/C(=N\NC(=O)C(N)=O)c1cccc([N+](=O)[O-])c1 | n | n | n | n | n | n
Cc1onc(-c2ccccc2)c1C(=O)Nc1nncs1 | n | n | n | n | n | n
CCCc1cnc(NCCNCC(O)COc2ccc(Cl)c(Cl)c2)nc1 (stereo not drawn) | 16µM | x | 16µM | 18µM | u | 21µM
CN(C)c1nc(N)nc(CSc2ccccc2Cl)n1 | x | x | x | x | n | x
CCOC(=O)C(C(=O)O)C1CCCCC1 (stereo not drawn) | x | x | x | x | n | x
CO[C@H]1[C@H](NC(=O)Cn2nc(C)c(C)c2C)c2ccccc2C12CCNCC2 | x | x | x | x | n | x
Oc1c(N=NC(=S)Nc2ccccc2F)c2ccccc2n1Cc1ccccc1F | 16µM | n | 7.3µM | n | n | n
CC(C)(C)OC(=O)N(CCc1ccccc1)Cc1ccc(OCc2cccc(NC(=O)C3CC3)c2)cc1 | 5.8µM | u | 4.6µM | n | u | n
COc1ccc(CC2CCN(C(=O)c3c(C)noc3-c3ccc4c(c3)OCO4)CC2)cc1 | x | x | x | x | n | x
Cc1ccc(C(C=O)C=O)cc1 | x | x | x | x | n | x
